Measured values published in the supplement of paper PMC6555819.

System: LXRa homodimer (NR concentration 270 nM)
Assay: PBM binding z-score (relative to random genomic background probes); higher = stronger binding; sequences stand for … in GC…GCGATTGACAGCGTAGAATGAAGG
In short: (§1)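 Binding buffer was PBS pH 7.4 with 2% milk, 0.02% Triton X-100, 1 mM DTT, 0.2 mg/mL BSA and 0.4 mg/ml salmon testes DNA. In it, ligand-free nuclear receptor dimers were incubated 1 h on custom Agilent 4×180K protein-binding microarrays carrying double-stranded probes. Antibodies against each partner (one per run) detected binding, and z-scores were calculated against random background probes after regression normalization of scanned fluorescence.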

Row | Sequence | PBM binding z-score
1 | TTACCAGGGTGAAGGTCGTTGATCCCTCTGTAGA | -0.022
2 | TCATATAGGTAAACTGGTGAAAGTCCGTAAGTTA | 0.129
3 | TCTATTAGTTCATTAGGGCAACCGAAACAGCGGA | 1.56
4 | TCTTGTAGATCAACGGTTAAGAAAGCCGAAGCCT | -0.0283
5 | TCTAGTTAGTCAAAGGTCACACACTCGAAATGCG | 4.78
6 | ATCTCTATGTAACCAAGTTCAGTGAATGCCGAAC | 0.727
7 | TGAATGAGGTTATAAGATCACGGAACGTTGCAAA | -0.0904
8 | CGTCAAAGTTCGAGGTAACGTAACAGAAAGCAGC | 0.0429
9 | CAAACTAGGCCAAAGGTCAAAGTCGAGCCAACCA | 4.2
10 | GCATATAGGTAATAGAAGGTGAAAGTCCGATTGT | 0.235
11 | TCTTGTAGATCAGCAGGTTAAGAAGGCTGGCCAA | -0.0872
12 | GCTGCTAGGTCAACTGATCGTCAGCTAAAGCTCG | -0.171
13 | TTACCAAGGGGAAGGTCGTTGATCCCTCTGTAGA | -0.259
14 | CTCGAAAGGTTGGTTGAGGTGAGTATACGGATAA | -0.0312
15 | TCTTGTAGATAAATAGAGGTTAAGAAAGTGCGCT | 1.55
16 | GCTCGGAGGATAAGGTCAGAGCTTTGTCCGTAGA | -0.483
17 | TCATATCGGTAAAGGTGAAAGTCGAACGATATGA | -0.173
18 | CGTCCAAGGTCAACGGTCAGTGAAGAGATGACGG | 1.45
19 | GCTATTAGTTGATAGGGCAACCGAATGATTCTCG | -0.0602
20 | GATACAGGGTCAAGGCCGGAGTACGCGTATTGAT | 0.0137

Row | Sequence | PBM binding z-score
21 | CGAACTAGGTCATTGACACGACAGTGAATAGTAA | 0.689
22 | CCTACTGTGCCAAAGGTCATTGATTCCAATGCTC | 5.32
23 | TCTCGGAGTACACGAAAGGTCAGAGCTCGACATC | 2.03
24 | CCAGACAGGTGAAAGGGAACTCAGTCTGGTACGC | -0.366
25 | ATCTAAAGGTCGTGAGGTGAGTATACAGAAAGGC | 1.01
26 | CCGACTGCGGCAAAGGTTACCATACTCAGTACGA | 0.087
27 | TCTTGTAGCTCAGCAGGTTAAGAAAGCTGGCCAA | -0.851
28 | CCTACTGGGCGAAAGGTCATTGATTCCAATGCTC | 3.02
29 | ATTGAAAGGTCGTGAGGTGAGTATACAGAAAGGC | 0.73
30 | CTAGACAGGTGAGAAGGTAACTCAGCCTCGATTA | -0.246
31 | AGTCAAAGTTCACTAGGTGACGTAAGATTCAGCT | 3.15
32 | TCTTGTAGATCAAGCAGGTTAAGCAAGCCTGAGT | -0.473
33 | GCTAGCAGGCCATTTGGTTCACTCAATGACGGGC | -0.84
34 | CCTAGCAGGCCAAGCTGGGTCACTCAAGGCTTGA | -0.429
35 | GCAGAGAGGTGAAACGCAGGTAACTCAGGGTGGC | -0.671
36 | TCTTGTAGATTAAGCAGGTTAAGAAAGCCTGAGT | -0.181
37 | CCTGGTAGGTCAATGGTCAGCTAAAGCAGCTCGC | 0.425
38 | GCAGACAGGTGAAACGCACGTAACTCAGGGTGGC | -0.524
39 | TCTAGAAGGCCAGAGGGTCACTCAAGAGGTACGG | -0.432
40 | GGAGACAGGTGAAACGCAGGTAACTCAGGGTGGC | -0.296

System: LXRb:RXRa (NR concentration 270 nM, RXRa partner concentration 90 nM)
Assay: as above
In short: as §1

Row | Sequence | PBM binding z-score
41 | TTACCAGGGTGAAGGTCGTTGATCCCTCTGTAGA | 1.44
42 | TCATATAGGTAAACTGGTGAAAGTCCGTAAGTTA | 0.808
43 | TCTATTAGTTCATTAGGGCAACCGAAACAGCGGA | 1.29
44 | TCTTGTAGATCAACGGTTAAGAAAGCCGAAGCCT | 0.131
45 | TCTAGTTAGTCAAAGGTCACACACTCGAAATGCG | 5.34
46 | ATCTCTATGTAACCAAGTTCAGTGAATGCCGAAC | 0.489
47 | TGAATGAGGTTATAAGATCACGGAACGTTGCAAA | 1.48
48 | CGTCAAAGTTCGAGGTAACGTAACAGAAAGCAGC | 0.91
49 | CAAACTAGGCCAAAGGTCAAAGTCGAGCCAACCA | 5.75
50 | GCATATAGGTAATAGAAGGTGAAAGTCCGATTGT | 0.582
51 | TCTTGTAGATCAGCAGGTTAAGAAGGCTGGCCAA | 0.367
52 | GCTGCTAGGTCAACTGATCGTCAGCTAAAGCTCG | 1.86
53 | TTACCAAGGGGAAGGTCGTTGATCCCTCTGTAGA | 0.976
54 | CTCGAAAGGTTGGTTGAGGTGAGTATACGGATAA | 0.38
55 | TCTTGTAGATAAATAGAGGTTAAGAAAGTGCGCT | 1.9
56 | GCTCGGAGGATAAGGTCAGAGCTTTGTCCGTAGA | 1.26
57 | TCATATCGGTAAAGGTGAAAGTCGAACGATATGA | 1.35
58 | CGTCCAAGGTCAACGGTCAGTGAAGAGATGACGG | 4.23
59 | GCTATTAGTTGATAGGGCAACCGAATGATTCTCG | -0.111
60 | GATACAGGGTCAAGGCCGGAGTACGCGTATTGAT | 3.51

Row | Sequence | PBM binding z-score
61 | CGAACTAGGTCATTGACACGACAGTGAATAGTAA | 2.48
62 | CCTACTGTGCCAAAGGTCATTGATTCCAATGCTC | 5.34
63 | TCTCGGAGTACACGAAAGGTCAGAGCTCGACATC | 3.2
64 | CCAGACAGGTGAAAGGGAACTCAGTCTGGTACGC | -0.0234
65 | ATCTAAAGGTCGTGAGGTGAGTATACAGAAAGGC | 3.73
66 | CCGACTGCGGCAAAGGTTACCATACTCAGTACGA | 1.73
67 | TCTTGTAGCTCAGCAGGTTAAGAAAGCTGGCCAA | -0.1
68 | CCTACTGGGCGAAAGGTCATTGATTCCAATGCTC | 4.35
69 | ATTGAAAGGTCGTGAGGTGAGTATACAGAAAGGC | 3.49
70 | CTAGACAGGTGAGAAGGTAACTCAGCCTCGATTA | -0.171
71 | AGTCAAAGTTCACTAGGTGACGTAAGATTCAGCT | 3.09
72 | TCTTGTAGATCAAGCAGGTTAAGCAAGCCTGAGT | 0.104
73 | GCTAGCAGGCCATTTGGTTCACTCAATGACGGGC | -0.649
74 | CCTAGCAGGCCAAGCTGGGTCACTCAAGGCTTGA | 0.821
75 | GCAGAGAGGTGAAACGCAGGTAACTCAGGGTGGC | 0.662
76 | TCTTGTAGATTAAGCAGGTTAAGAAAGCCTGAGT | 0.403
77 | CCTGGTAGGTCAATGGTCAGCTAAAGCAGCTCGC | 1.98
78 | GCAGACAGGTGAAACGCACGTAACTCAGGGTGGC | -0.277
79 | TCTAGAAGGCCAGAGGGTCACTCAAGAGGTACGG | 1.28
80 | GGAGACAGGTGAAACGCAGGTAACTCAGGGTGGC | -0.0924
